In all, about 5,500 compounds went through this assay and about 2,000 (36%) were called active. Inconclusive results (about 18%) are left out. The list shows a part of the results. A number with no mark means an inactive call. Rule as the data show it: active = normalized growth mostly below about 0.91 (no sharp cut-off); inconclusive = no clear call, values can overlap the other calls; inactive = mostly above about 0.92.
Assay: chemical genetic growth profiling, strain panel (AID 1159580);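 also: tested at 20 µM; growth read once vehicle control cultures reached saturation at 30 °C; 1 = growth at the plate median or of vehicle wells; lower values mean less growth of the strain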
Details: growth OD

Q: Which normalized growth (S. cerevisiae deletion strains, locus YJR075W, strain HOC1, hits give low values) does the source give for `C[C@](N)(Cc1ccc(O)c(O)c1)C(=O)O` here?
A: 1.01

Q: What about the normalized growth (S. cerevisiae deletion strains, locus YKL009W, strain mrt4, hits give low values) of the same molecule?
A: 0.97

Q: And the normalized growth (S. cerevisiae deletion strains, locus YKL068W, hits give low values)?
A: 0.997

Q: And the normalized growth (S. cerevisiae deletion strains, locus YKL085W, strain MDH1 (second series), hits give low values)?
A: 0.983

Q: And the normalized growth (S. cerevisiae deletion strains, locus YKL085W, strain MDH1, hits give low values)?
A: 0.983

Q: What about the normalized growth (S. cerevisiae deletion strains, locus YKL160W, strain elf1, hits give low values) of the same molecule?
A: 0.927

Q: What about the normalized growth (S. cerevisiae deletion strains, locus YKL190W, strain CNB1, hits give low values) of the same molecule?
A: 0.951

Q: What about the normalized growth (S. cerevisiae deletion strains, locus YKR001C, strain vps1, hits give low values) of the same molecule?
A: 0.979

Q: What about the normalized growth (S. cerevisiae deletion strains, locus YKR026C, strain gcn3, hits give low values) of the same molecule?
A: 0.986

Q: And the normalized growth (S. cerevisiae deletion strains, locus YKR091W, strain srl3, hits give low values)?
A: 0.972

Q: And the normalized growth (S. cerevisiae deletion strains, locus YLL001W, strain dnm1, hits give low values)?
A: 0.914

Q: And the normalized growth (S. cerevisiae deletion strains, locus YLL026W, hits give low values)?
A: 0.984

Q: What about the normalized growth (S. cerevisiae deletion strains, locus YLL041C, strain sdh2, hits give low values) of the same molecule?
A: 0.994

Q: And the normalized growth (S. cerevisiae deletion strains, locus YLR027C, strain aat2, hits give low values)?
A: 0.983

Q: And the normalized growth (S. cerevisiae deletion strains, locus YLR039C, strain RIC1, hits give low values)?
A: 0.975

Q: What about the normalized growth (S. cerevisiae deletion strains, locus YLR058C, strain SHM2, hits give low values) of the same molecule?
A: 0.979

Q: What about the normalized growth (S. cerevisiae deletion strains, locus YLR102C, strain apc9, hits give low values) of the same molecule?
A: 1

Q: What about the normalized growth (S. cerevisiae deletion strains, locus YLR113W, strain HOG1, hits give low values) of the same molecule?
A: 1

Q: And the normalized growth (S. cerevisiae deletion strains, locus YLR221C, strain rsa3, hits give low values)?
A: 0.911

Q: And the normalized growth (S. cerevisiae deletion strains, locus YLR258W, strain gsy2, hits give low values)?
A: 0.959

Q: What about the normalized growth (S. cerevisiae deletion strains, locus YLR262C, strain YPT6 (second series), hits give low values) of the same molecule?
A: 0.892

Q: What about the normalized growth (S. cerevisiae deletion strains, locus YLR262C, strain YPT6, hits give low values) of the same molecule?
A: 0.878

Q: And the normalized growth (S. cerevisiae deletion strains, locus YLR268W, strain sec22, hits give low values)?
A: 1.06

Q: What about the normalized growth (S. cerevisiae deletion strains, locus YLR320W, strain mms22, hits give low values) of the same molecule?
A: 0.944

Q: What about the normalized growth (S. cerevisiae deletion strains, locus YLR330W, strain CHS5, hits give low values) of the same molecule?
A: 0.982

Q: What about the normalized growth (S. cerevisiae deletion strains, locus YLR342W, strain FKS1 (second series), hits give low values) of the same molecule?
A: 0.861

Q: What about the normalized growth (S. cerevisiae deletion strains, locus YLR342W, strain FKS1, hits give low values) of the same molecule?
A: 0.967

Q: What about the normalized growth (S. cerevisiae deletion strains, locus YLR357W, strain rsc2, hits give low values) of the same molecule?
A: 0.92

Q: And the normalized growth (S. cerevisiae deletion strains, locus YLR370C, strain arc18, hits give low values)?
A: 0.945

Q: And the normalized growth (S. cerevisiae deletion strains, locus YLR371W, strain rom2, hits give low values)?
A: 0.983

Q: What about the normalized growth (S. cerevisiae deletion strains, locus YLR384C, strain iki3, hits give low values) of the same molecule?
A: 0.981

Q: And the normalized growth (S. cerevisiae deletion strains, locus YLR418C, strain cdc73, hits give low values)?
A: 1

Q: And the normalized growth (S. cerevisiae deletion strains, locus YML016C, strain PPZ1, hits give low values)?
A: 0.957

Q: What about the normalized growth (S. cerevisiae deletion strains, locus YML032C, strain rad52, hits give low values) of the same molecule?
A: 1.01

Q: And the normalized growth (S. cerevisiae deletion strains, locus YML120C, strain ndi1, hits give low values)?
A: 0.915

Q: What about the normalized growth (S. cerevisiae deletion strains, locus YML124C, strain tub3, hits give low values) of the same molecule?
A: 0.993

Q: And the normalized growth (S. cerevisiae deletion strains, locus YMR058W, strain fet3, hits give low values)?
A: 0.944

Q: What about the normalized growth (S. cerevisiae deletion strains, locus YMR078C, strain ctf18, hits give low values) of the same molecule?
A: 0.99

Q: What about the normalized growth (S. cerevisiae deletion strains, locus YMR125W, strain sto1, hits give low values) of the same molecule?
A: 0.941

Q: And the normalized growth (S. cerevisiae deletion strains, locus YMR129W, hits give low values)?
A: 0.985

Q: And the normalized growth (S. cerevisiae deletion strains, locus YMR205C, strain PFK2, hits give low values)?
A: 0.983

Q: And the normalized growth (S. cerevisiae deletion strains, locus YMR223W, strain ubp8, hits give low values)?
A: 0.938

Q: What about the normalized growth (S. cerevisiae deletion strains, locus YMR231W, strain pep5, hits give low values) of the same molecule?
A: 0.988

Q: And the normalized growth (S. cerevisiae deletion strains, locus YMR263W, strain SAP30, hits give low values)?
A: 1

Q: What about the normalized growth (S. cerevisiae deletion strains, locus YMR307W, strain GAS1, hits give low values) of the same molecule?
A: 0.765

Q: And the normalized growth (S. cerevisiae deletion strains, locus YNL067W, strain RPL9B, hits give low values)?
A: 0.979

Q: What about the normalized growth (S. cerevisiae deletion strains, locus YNL071W, strain lat1, hits give low values) of the same molecule?
A: 0.978

Q: What about the normalized growth (S. cerevisiae deletion strains, locus YNL128W, strain TEP1, hits give low values) of the same molecule?
A: 0.896

Q: What about the normalized growth (S. cerevisiae deletion strains, locus YNL153C, strain GIM3, hits give low values) of the same molecule?
A: 1.01

Q: What about the normalized growth (S. cerevisiae deletion strains, locus YNL183C, strain NPR1, hits give low values) of the same molecule?
A: 0.976

Q: What about the normalized growth (S. cerevisiae deletion strains, locus YNL209W, strain ssb2, hits give low values) of the same molecule?
A: 0.891 (active)

Q: And the normalized growth (S. cerevisiae deletion strains, locus YNL233W, strain BNI4, hits give low values)?
A: 0.972

Q: And the normalized growth (S. cerevisiae deletion strains, locus YNL248C, strain rpa49, hits give low values)?
A: 0.979

Q: What about the normalized growth (S. cerevisiae deletion strains, locus YNL250W, strain rad50, hits give low values) of the same molecule?
A: 0.982

Q: And the normalized growth (S. cerevisiae deletion strains, locus YNL271C, strain bni1, hits give low values)?
A: 0.989

Q: And the normalized growth (S. cerevisiae deletion strains, locus YNL298W, strain CLA4, hits give low values)?
A: 0.999

Q: What about the normalized growth (S. cerevisiae deletion strains, locus YNL307C, strain MCK1, hits give low values) of the same molecule?
A: 0.996

Q: What about the normalized growth (S. cerevisiae deletion strains, locus YNL322C, strain KRE1 (second series), hits give low values) of the same molecule?
A: 0.96

Q: And the normalized growth (S. cerevisiae deletion strains, locus YNL322C, strain KRE1, hits give low values)?
A: 0.984

Q: And the normalized growth (S. cerevisiae deletion strains, locus YNR049C, strain mso1, hits give low values)?
A: 0.969

Q: And the normalized growth (S. cerevisiae deletion strains, locus YNR052C, strain pop2, hits give low values)?
A: 0.991

Q: And the normalized growth (S. cerevisiae deletion strains, locus YOL006C, strain TOP1, hits give low values)?
A: 0.529 (active)

Q: What about the normalized growth (S. cerevisiae deletion strains, locus YOL012C, strain htz1) of the same molecule?
A: 0.552

Q: What about the normalized growth (S. cerevisiae deletion strains, locus YOL147C, strain pex11, hits give low values) of the same molecule?
A: 0.989

Q: And the normalized growth (S. cerevisiae deletion strains, locus YOR001W, strain rrp6, hits give low values)?
A: 1.02

Q: What about the normalized growth (S. cerevisiae deletion strains, locus YOR061W, strain CKA2, hits give low values) of the same molecule?
A: 0.938

Q: And the normalized growth (S. cerevisiae deletion strains, locus YOR069W, strain VPS5, hits give low values)?
A: 0.991

Q: What about the normalized growth (S. cerevisiae deletion strains, locus YOR070C, strain gyp1, hits give low values) of the same molecule?
A: 0.988

Q: What about the normalized growth (S. cerevisiae deletion strains, locus YOR080W, strain dia2, hits give low values) of the same molecule?
A: 0.956

Q: And the normalized growth (S. cerevisiae deletion strains, locus YOR083W, strain WHI5, hits give low values)?
A: 0.919

Q: What about the normalized growth (S. cerevisiae deletion strains, locus YOR106W, strain vam3, hits give low values) of the same molecule?
A: 0.885

Q: And the normalized growth (S. cerevisiae deletion strains, locus YOR136W, strain idh2, hits give low values)?
A: 0.99

Q: What about the normalized growth (S. cerevisiae deletion strains, locus YOR144C, strain elg1, hits give low values) of the same molecule?
A: 1.01

Q: And the normalized growth (S. cerevisiae deletion strains, locus YOR184W, strain ser1, hits give low values)?
A: 0.998

Q: What about the normalized growth (S. cerevisiae deletion strains, locus YOR231W, strain MKK1, hits give low values) of the same molecule?
A: 1.03

Q: And the normalized growth (S. cerevisiae deletion strains, locus YOR265W, strain rbl2, hits give low values)?
A: 0.956

Q: What about the normalized growth (S. cerevisiae deletion strains, locus YOR270C, strain vph1, hits give low values) of the same molecule?
A: 0.965

Q: What about the normalized growth (S. cerevisiae deletion strains, locus YOR290C, strain snf2, hits give low values) of the same molecule?
A: 0.86 (active)

Q: And the normalized growth (S. cerevisiae deletion strains, locus YOR316C, strain cot1, hits give low values)?
A: 1

Q: And the normalized growth (S. cerevisiae deletion strains, locus YPL051W, strain arl3, hits give low values)?
A: 0.947

Q: What about the normalized growth (S. cerevisiae deletion strains, locus YPL055C, strain LGE1, hits give low values) of the same molecule?
A: 0.915

Q: What about the normalized growth (S. cerevisiae deletion strains, locus YPL078C, strain atp4, hits give low values) of the same molecule?
A: 0.947

Q: And the normalized growth (S. cerevisiae deletion strains, locus YPL106C, strain sse1, hits give low values)?
A: 0.882

Q: And the normalized growth (S. cerevisiae deletion strains, locus YPL240C, strain hsp82, hits give low values)?
A: 0.979

Q: What about the normalized growth (S. cerevisiae deletion strains, locus YPL241C, strain CIN2, hits give low values) of the same molecule?
A: 0.966

Q: What about the normalized growth (S. cerevisiae deletion strains, locus YPL256C, strain CLN2, hits give low values) of the same molecule?
A: 1.08

Q: And the normalized growth (S. cerevisiae deletion strains, locus YPR119W, strain clb2, hits give low values)?
A: 0.993

Q: And the normalized growth (S. cerevisiae deletion strains, locus YPR141C, strain kar3, hits give low values)?
A: 0.987

Q: What about the normalized growth (S. cerevisiae deletion strains, locus YPR163C, strain tif3, hits give low values) of the same molecule?
A: 1

Q: And the normalized growth (S. cerevisiae deletion strains, locus YPR167C, strain met16, hits give low values)?
A: 0.997

Q: And the normalized growth (S. cerevisiae deletion strains, strain wtn01, hits give low values)?
A: 1.01

Q: What about the normalized growth (S. cerevisiae strains, strain wild type, hits give low values) of the same molecule?
A: 0.9 (active)
